# Laboratory results reported in paper PMC4552634, “A New Set of Chemical Starting Points with Plasmodium falciparum Transmission-Blocking Potential for Antimalarial Drug Discovery” (PLoS ONE, 2015).
# Read-outs that look alike come from different tables or passages of the source. Screen size: about 13,000 compounds; about 3,200 (25%) showed an effect of 50% or more. The list shows a part of the results.
# Tested on: P. falciparum stage V gametocytes
# Design: BacTiter-Glo ATP luminescence viability of purified stage V gametocytes in 384-well plates, per cent inhibition versus DMSO
# Settings: 48 h, 5 µM, inhibitor
structure (smiles),measurement,setting,value
Cc1cc(N2Cc3ccccc3C2)nc(Nc2cccc(C#N)c2)n1 [TCMDC-134199],% Inhibition,,-14.79%
O=C(Nc1cccc(-c2cccc(-c3nc4ccc(F)cc4[nH]3)c2)c1)c1ccoc1 [TCMDC-136841],% Inhibition,,83.89%
COCCCC1C(=O)OC2CCCC21 (stereo not drawn) [TCMDC-131981],% Inhibition,,9.495%
CCCCNc1nc(NCCCC)c2c(C)c(Cc3ccccc3)c(NCCCC)nc2n1 [TCMDC-138062],% Inhibition,,134%
Cc1cc(NCCc2ccccc2)nc(/N=C(\N)Nc2cccc(F)c2)n1 [TCMDC-138373],% Inhibition,,55.97%
C=C(F)c1sc(CNCCCNc2nc3ccccc3[nH]2)c(C)c1Br [TCMDC-141307],% Inhibition,,13.46%
COc1ccc2ncc(F)c(C(O)CN3CCC(NCc4ccc5c(n4)NC(=O)CO5)CC3)c2c1 (stereo not drawn) [TCMDC-135530],% Inhibition,% Inhibition,22.05%
O=S(=O)(Nc1ccc(CCN2CCC(N3CCCCC3)CC2)cc1)c1cccc(C(F)(F)F)c1 [TCMDC-134090],% Inhibition,,84.05%
O=C1CSc2ccc(CNC3CCN(CCc4c(Cl)cnc5ccc(Cl)cc45)CC3)nc2N1 [TCMDC-141959],% Inhibition,,32.4%
CNC(=O)Cc1ccc(C(=O)Nc2cccc(-c3cccc(-c4nc5c(C)cccc5[nH]4)c3)c2)cc1 [TCMDC-137075],% Inhibition,,-29.46%
Cc1onc(-c2c(F)cccc2Cl)c1C(=O)Nc1ccccc1I [TCMDC-125644],% Inhibition,,-7.209%
COc1ccc(C2(CNCC(O)c3cccc([N+](=O)[O-])c3)CCCCC2)cc1OC (stereo not drawn) [TCMDC-125753],% Inhibition,,32.79%
COc1cccc(C2CCCN(CCCCNC(=O)c3ccc(NC(=O)c4ccc(Cl)cc4)cc3)C2)c1 (stereo not drawn) [TCMDC-138283],% Inhibition,,16.5%
Cc1cc(NC2CCCC2)nc(Nc2ccc(F)cc2)n1 [TCMDC-133472],% Inhibition,,46.74%
Cc1ccccc1C(=O)NC(NC(=S)Nc1ccc([N+](=O)[O-])cc1)C(Cl)(Cl)Cl (stereo not drawn) [TCMDC-124151],% Inhibition,,-7.269%
O=C(NCc1ccco1)c1ccc(S(=O)(=O)c2ccc(Cl)cc2)cc1 [TCMDC-124393],% Inhibition,,65.45%
N=C(N)c1ccc(Oc2ccc(C(=N)N)cc2)cc1 [TCMDC-124287],% Inhibition,,24.59%
O=C(c1cccc(Br)c1)N1CCN(c2ccc([N+](=O)[O-])c(NC3CC3)c2)CC1 [TCMDC-123536],% Inhibition,,60.19%
Cc1cc(=O)c2cc(Oc3ccc(OC(F)(F)F)cc3)ccc2[nH]1 [TCMDC-138906],% Inhibition,,0.2157%
COC(=O)c1sc2ccccc2c1NC(=O)c1ccc(C)c(C)c1 [TCMDC-125650],% Inhibition,,21.99%
Cc1nc(-c2ccc(-c3ccc(NC(=O)c4coc5ccc(N6CC(C)N(C)C(C)C6)cc45)cc3)c(C)c2)no1 (stereo not drawn) [TCMDC-141233],% Inhibition,,92.65%
O=C(c1cc(-c2cccs2)[nH]n1)N1CCN(S(=O)(=O)c2ccc(Br)cc2)CC1 [TCMDC-124703],% Inhibition,,15.64%
CCn1c(Sc2ccc([N+](=O)[O-])c(C#N)c2)nnc1-c1ccc(Cl)cc1 [TCMDC-135235],% Inhibition,,96.27%
CC(C)CNCc1cccc(-c2ccccc2CN(C(=O)NCCc2ccccc2)C2CCN(Cc3ccccc3)CC2)c1 [TCMDC-140608],% Inhibition,,89.6%
Cc1cc(NC(=O)c2ccco2)ccc1OC1CCN(Cc2ccc(F)cc2)C1 (stereo not drawn) [TCMDC-133760],% Inhibition,,22.57%
COc1ccc2nccc([C@@H](O)CN3CCC(NCc4nc5c(OCc6ccccc6)cccc5[nH]4)CC3)c2c1 [TCMDC-141083],% Inhibition,,34.25%
O=C(Nc1ccc(-c2cccc(-c3nc4ccccc4[nH]3)c2)cc1)Nc1ccc(Cl)c(Cl)c1 [TCMDC-133284],% Inhibition,,-10.68%
Cc1nn(-c2ccccc2)c2sc(C(=O)N(CCCN(C)C)c3nc(-c4ccccc4)cs3)cc12 [TCMDC-125428],% Inhibition,,100.2%
O=C(Nc1nc(-c2ccccn2)cs1)c1ccc(Br)s1 [TCMDC-123868],% Inhibition,,65.77%
Nc1nc(N)c2c(ccc3c2ccn3CCCC2CCCNC2)n1 (stereo not drawn) [TCMDC-138618],% Inhibition,,26.76%
O=C(Nc1ccc(C(F)(F)F)cc1)N[C@H]1CCN(CCCCCNC(=O)C2CC2c2ccc(Cl)c(Cl)c2)C1 (stereo partly drawn) [TCMDC-136272],% Inhibition,,93.26%
C=CCn1c(Cc2ccccc2)nnc1Sc1ccc(C#N)c([N+](=O)[O-])c1 [TCMDC-135614],% Inhibition,,45.02%
OC(CNc1ccnc(Nc2cccc(OCCCN3CCOCC3)c2)n1)c1ccccc1 (stereo not drawn) [TCMDC-136465],% Inhibition,,23.11%
O=C(CNC1CCCCC1)Nc1cccc(C(=O)Nc2cccc(C(F)(F)F)c2)c1 [TCMDC-123711],% Inhibition,,29.34%
COc1cccc(-c2[nH]c3ccccc3c2CN2CCC(c3c(C)cccc3C)CC2)c1 [TCMDC-141630],% Inhibition,,29.07%
N=C(N)NCCCCN(Cc1ccccc1)c1ccccc1 [TCMDC-131834],% Inhibition,,24.97%
Nc1ncc(OC2CCCCC2)c(N)n1 [TCMDC-137916],% Inhibition,,86.08%
C[C@H](Nc1c(Nc2ccc3[nH]ccc3c2)c(=O)c1=O)C1CCCCC1 [TCMDC-138193],% Inhibition,,-95.47%
CN(C)c1ccc(C=C2SC(=N)N(c3nccs3)C2=O)cc1 [TCMDC-125861],% Inhibition,,-21.41%
NC(=O)c1ccc(C(=O)Nc2cccc(-c3csc(-c4nc5ccccc5[nH]4)c3)c2)cc1 [TCMDC-132400],% Inhibition,,-14.2%
OCCN1CCN(Cc2cccc(-c3cccc(-c4nc5ccc(F)cc5[nH]4)c3)c2)CC1 [TCMDC-133035],% Inhibition,,-22.3%
CCC(CC)OC(=O)C(C)c1cccc(C(=O)c2ccccc2)c1 (stereo not drawn) [TCMDC-138666],% Inhibition,,-7.418%
C=CCOC(=O)N1CCC(CNCc2ccc(-c3cccc(-c4nc5cc(F)ccc5[nH]4)c3)cc2)C1.O=C(O)C(F)(F)F (stereo not drawn) [TCMDC-133044],% Inhibition,,2.158%
COc1ccc(-c2cc(C(=O)Nc3ccc4nc(-c5ccccc5)[nH]c4c3)[nH]n2)cc1 [TCMDC-134399],% Inhibition,,-1.351%
CCCCNC(=O)c1cc(CNC2CCCCC2)ccc1-c1cccc(CNCc2ccc(-c3ccccc3)cc2)c1 [TCMDC-139614],% Inhibition,,92.13%
